Several values for one entry are separate records, joined by “and”; a condition that tells them apart may be missing. Equal values may be shown once. Records with an inconclusive call do not appear. A structure can be active in one record and inactive in another. Activity calls are given as the source filed them. Unless noted, calls come from the whole dose curve; as a rule, active = well fitted curve in the direction sought with a large enough effect in the repeat runs; inconclusive = weak or mixed curves; inactive = no such curve, though single readings can be large; an effect the other way counts as inactive or inconclusive.

A short description of assay [1]: qHTS assay to identify small molecule antagonists of the glucocorticoid receptor (GR) signaling pathway - cell viability counter screen (AID 720693). Note: nearly all actives have a fitted effect of over 55% in size. Background: In qHTS, concentration-response curves come from the screen itself.
Assay [2] in a line: qHTS assay for identifying genotoxic compounds that show differential cytotoxicity against isogenic chicken DT40 cell lines with known DNA damage response pathways - wild type cell line (AID 743012). Note: nearly all actives have a fitted effect of over 60% in size. Note: potency is the fitted concentration of half-maximal effect. The method, boiled down: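 Endpoint: CellTiter-Glo luminescence, 30 min RT. Cells: wild type DT40, 300/well. Exposure: compounds in DMSO, 40 h, 37 C/5% CO2, after ~0.5 h pre-incubation.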

Assay [3] can be described thus: qHTS assay for identifying genotoxic compounds that show differential cytotoxicity against isogenic chicken DT40 cell lines with known DNA damage response pathways - Rev3 mutant cell line (AID 743014). Note: nearly all actives have a fitted effect of over 55% in size. Note: potency is the fitted concentration of half-maximal effect.
The nature of assay [4]: qHTS assay for identifying genotoxic compounds that show differential cytotoxicity against isogenic chicken DT40 cell lines with known DNA damage response pathways - Rad54/Ku70 mutant cell line (AID 743015). Note: nearly all actives have a fitted effect of over 60% in size. Note: potency is the fitted concentration of half-maximal effect.
The nature of assay [5]: qHTS assay to identify small molecule antagonists of the androgen receptor (AR) signaling pathway - cell viability counter screen (AID 743033; note: nearly all actives have a fitted effect of over 45% in size; note: potency is the fitted concentration of half-maximal effect).
Assay [6] can be described thus: qHTS assay to identify small molecule antagonists of the androgen receptor (AR) signaling pathway using the MDA cell line - cell viability counter screen (AID 743041; note: nearly all actives have a fitted effect of over 45% in size; note: potency is the fitted concentration of half-maximal effect). The gist of the method: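 qHTS viability read-out; MDA-kb2 AR-luc; R1881-stimulated; 16 h exposure at 37C, 0% CO2; CellTiter-Fluor, 30 min; fluorescence intensity.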
Assay [7] in a line: qHTS assay to identify small molecule antagonists of the thyroid receptor (TR) signaling pathway - cell viability counter screen (AID 743064). Note: nearly all actives have a fitted effect of over 50% in size. Note: potency is the fitted concentration of half-maximal effect. The gist of the method: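 Same-well viability check: GH3.TRE-Luc cells stimulated with 1 nM T3 alongside test compound for 23.5 h, followed by CellTiter-Fluor fluorescence.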
The target of assay [8] is Androgen receptor (Homo sapiens) (UniProt P10275). As to the kind of experiment: qHTS assay to identify small molecule antagonists of the androgen receptor (AR) signaling pathway (AID 743035; active = well fitted inhibition curve with a large enough effect in the signal ratio in the repeat runs, not every such curve was filed as active; the % refers to the signal ratio). The gist of the method: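 R1881 agonist challenge of a HEK293 UAS-beta-lactamase AR reporter line in the presence of compound (16 h, 37C); signal taken as FRET fluorescence after 2 h with LiveBLAzer B/G substrate at room temperature.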

Assay [9] has the same target. As to the kind of experiment: qHTS assay to identify small molecule agonists of the androgen receptor (AR) signaling pathway (AID 743036; active = well fitted activation curve with a large enough effect in the signal ratio in the repeat runs, with a control signal flat, not every such curve was filed as active; the % refers to the signal ratio). The gist of the method: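 Agonist activity was scored by beta-lactamase reporter fluorescence in stably transfected HEK293 cells exposed to compounds for 16 h at 37C and 5% CO2. Substrate loading took 2 h at room temperature.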
For assay [10] the target is unchanged. As to the kind of experiment: qHTS assay to identify small molecule agonists of the androgen receptor (AR) signaling pathway using the MDA cell line (AID 743040; note: nearly all actives have a fitted effect of over 20% in size). The method, boiled down: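 Agonist activity is measured as luciferase luminescence in human MDA-kb2 cells whose MMTV reporter responds to both AR and GR. Compounds in DMSO incubate 16 h at 37C, 0% CO2, and ONE-Glo is read after 30 min.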

Androgen receptor (Homo sapiens), sequence (P10275 whole entry, looked up): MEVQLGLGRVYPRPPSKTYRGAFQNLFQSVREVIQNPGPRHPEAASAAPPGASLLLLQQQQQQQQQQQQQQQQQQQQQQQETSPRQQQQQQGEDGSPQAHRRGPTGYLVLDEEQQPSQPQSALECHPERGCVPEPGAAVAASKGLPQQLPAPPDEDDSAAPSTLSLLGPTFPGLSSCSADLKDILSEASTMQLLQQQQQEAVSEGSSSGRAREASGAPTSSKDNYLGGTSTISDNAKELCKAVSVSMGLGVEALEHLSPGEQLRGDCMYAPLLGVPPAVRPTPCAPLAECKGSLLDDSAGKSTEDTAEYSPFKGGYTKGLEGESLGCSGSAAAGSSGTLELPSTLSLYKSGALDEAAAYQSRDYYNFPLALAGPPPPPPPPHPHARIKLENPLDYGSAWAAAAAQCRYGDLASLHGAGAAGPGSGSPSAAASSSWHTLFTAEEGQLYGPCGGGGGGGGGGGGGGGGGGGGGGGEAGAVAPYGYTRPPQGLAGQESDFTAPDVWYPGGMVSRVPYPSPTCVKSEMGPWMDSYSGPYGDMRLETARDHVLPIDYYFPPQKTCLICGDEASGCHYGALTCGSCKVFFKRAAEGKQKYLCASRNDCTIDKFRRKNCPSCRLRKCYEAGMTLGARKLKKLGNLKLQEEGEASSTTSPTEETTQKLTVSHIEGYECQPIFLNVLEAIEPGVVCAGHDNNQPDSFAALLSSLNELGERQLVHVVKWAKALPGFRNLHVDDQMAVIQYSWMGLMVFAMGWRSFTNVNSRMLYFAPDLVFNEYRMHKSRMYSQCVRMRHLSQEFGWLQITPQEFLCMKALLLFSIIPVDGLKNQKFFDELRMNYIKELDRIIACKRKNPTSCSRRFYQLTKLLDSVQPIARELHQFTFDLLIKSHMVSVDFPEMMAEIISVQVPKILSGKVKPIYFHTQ

For the compound `CCCCCCCCCCCCc1ccccc1`, in assay [1], the call was inactive. Also, the Potency entry in assay [2], in [3], in [4], in [5], in assay [6] and in assay [7] was “inactive” in each case.

As for `CCCCCCCCCCCCCCO`, the compound was called inactive in [1]. In addition, the Potency result in [2], in assay [3], in [4], in assay [5], in [6] and in assay [7] was “inactive” in each case.

With `CCc1cccc(C)c1N`, the compound was classed as inactive in [1] and in assay [8]. The Potency result in [2], in assay [3], in assay [4], in assay [5], in assay [9] and in assay [10] was “inactive” in each case. The Potency result in assay [6] and in [7] was “inactive” in each case.

Turning to `CC(=O)Nc1cccc(O)c1`, in [1], the compound was classed as inactive. In addition, the Potency result in assay [2], in assay [3], in [4], in assay [5], in assay [6] and in [7] was “inactive” in each case.

For the compound `OCCOCCN1CCN(C2=Nc3ccccc3Sc3ccccc32)CC1`, the result in assay [1] was inactive. Further, the Potency in assay [2] was 29.8 µM (active) and 8.41 µM (active); in assay [3], 26.6 µM (active) and 9.44 µM (active); in [4], 26.6 µM (active); in assay [5] it was “inactive and 26.8 µM (active)”. Also, the Potency result in assay [6] was “inactive”.

For the compound `O=C(O)c1ccc2c(c1)C(=O)OC2=O`, the call in assay [1] and in assay [8] was inactive. The Potency entry in assay [2], in assay [3], in assay [4], in assay [5], in [9] and in assay [10] was “inactive” in each case. Further, the Potency result in [6] and in assay [7] was “inactive” each time.

As to `Nc1cc([N+](=O)[O-])ccc1O`, the outcome in [1] was inactive. Further, the Potency result in [2], in [3], in [4], in [5], in assay [9] and in assay [10] was “inactive” throughout. Besides, the Potency is 54.5 µM (active) and 60.8 µM (active) in assay [6]; 30.6 µM (active) and 60.8 µM (active) in [7].

With `FC(F)(F)c1ccc(Cl)c(Cl)c1`, the result in assay [1] and in assay [8] was inactive. Further, the Potency result in assay [2], in assay [3], in assay [4], in assay [5], in assay [9] and in assay [10] was “inactive” each time. Moreover, the Potency result in assay [6] and in assay [7] was “inactive” throughout.

`O=C(O)c1cc(=O)c2c(OCC(O)COc3cccc4oc(C(=O)O)cc(=O)c34)cccc2o1`: the compound was called inactive in assay [1]. The Potency entry in assay [2], in assay [3], in [4], in [5] and in assay [6] was “inactive” throughout.

As for `CC(c1cc2ccccc2s1)N(O)C(N)=O` (centres undefined), the outcome in assay [1] and in assay [8] was inactive. The Potency entry in assay [2], in assay [3], in [4], in assay [5], in [9] and in assay [10] was “inactive” in each case. The Potency result in [6] and in [7] was “inactive” each time.

With `OCCOCCOCCO`, the call in [1] and in [8] was inactive. The Potency result in assay [2], in assay [3], in assay [4], in [5], in assay [9] and in assay [10] was “inactive” throughout. In addition, the Potency entry in [6] and in assay [7] was “inactive” each time.

As for `CCCC(C)=O`, the compound was classed as inactive in assay [1]. The Potency entry in assay [2], in [3], in assay [4], in assay [5], in [6] and in assay [7] was “inactive” each time.

Regarding `CC(C)(C)[C@@H](O)[C@@H](Cc1ccc(Cl)cc1)n1cncn1`, in assay [1], the compound was classed as inactive. Also, the Potency entry was “inactive and 48.5 µM (active)” in assay [2]; 30.6 µM (active) in assay [3]; 61.1 µM (active) in assay [4]. Further, the Potency entry in [5], in assay [6] and in [7] was “inactive” throughout.

Take `CC1=CCC2CC1C2(C)C` (centres undefined): in assay [1], the result was inactive. Further, the Potency entry in assay [2], in [3], in assay [4], in assay [5], in assay [6] and in assay [7] was “inactive” in each case.

With `O=C(O)c1ccc(C(=O)O)cc1`, the result in assay [1] was inactive. Further, the Potency entry in [2], in [3], in assay [4], in assay [5], in [6] and in [7] was “inactive” each time.

Regarding `O=C(O)CCCC[C@@H]1SC[C@@H]2NC(=O)N[C@@H]21`, the compound was called inactive in assay [1]. In addition, the Potency entry in [2], in [3], in assay [4], in [5], in assay [6] and in assay [7] was “inactive” throughout.

Take `CCC(O)OCCCOC` (centres undefined): the compound was called inactive in assay [1]. Besides, the Potency result in [2], in [3], in assay [4], in [5], in [6] and in [7] was “inactive” in each case.

For the compound `O=[N+]([O-])c1ccc(/C=C/c2ccc([N+](=O)[O-])cc2S(=O)(=O)O)c(S(=O)(=O)O)c1`, in [1], the outcome was inactive. In addition, the Potency entry in assay [2], in [3], in assay [4], in assay [5], in assay [6] and in [7] was “inactive” each time.

As to `C=C(C)C(=O)O[C@H]1C[C@@H]2CC[C@@]1(C)C2(C)C`, the result in assay [1] was inactive. Also, the Potency entry in assay [2], in assay [3], in [4], in assay [5], in assay [6] and in [7] was “inactive” each time.

Take `O=c1[nH]nnc2ccccc12`: the result in assay [1] was inactive. The Potency result in assay [2], in assay [3], in assay [4], in [5], in [6] and in [7] was “inactive” each time.

`COc1cc(Cc2cnc(N)nc2N)cc(OC)c1OC`: the result in [1] was inactive. Further, the Potency entry in assay [2], in [3], in assay [4], in assay [5], in [6] and in assay [7] was “inactive” in each case.

Consider `CCOC(=O)NNc1nncc2ccccc12`, for which, in [1], the compound was called inactive. Also, the Potency result in assay [2], in [3], in [4], in assay [5], in assay [6] and in assay [7] was “inactive” in each case.

With `CC(=O)OCC(=O)[C@@]12N=C(C)O[C@@H]1C[C@H]1[C@@H]3CCC4=CC(=O)C=C[C@]4(C)[C@H]3[C@@H](O)C[C@@]12C`, the result in assay [1] was inactive. The Potency entry in [2], in assay [3], in [4], in [5], in [6] and in assay [7] was “inactive” each time.

For `O=c1[nH]c(=O)n([C@H]2CCCO2)cc1F`, in [1], the outcome was inactive. Also, the Potency entry in [2], in [3], in [4], in assay [5], in assay [6] and in assay [7] was “inactive” in each case.

As for `Cc1cc(C)c(C)cc1C`, the outcome in assay [1] was inactive. For the same compound, the Potency entry in assay [2], in assay [3], in assay [4], in assay [5], in assay [6] and in assay [7] was “inactive” each time.

Take `CCCCC(CC)COC(=O)C(C#N)=C(c1ccccc1)c1ccccc1` (centres undefined): the compound was called inactive in assay [1]. Further, the Potency in assay [2] was 11.9 µM (active); in assay [4] it was 13.3 µM (active) and inactive. Moreover, the Potency entry in assay [3], in [5], in assay [6] and in assay [7] was “inactive” throughout.

For `Oc1cccc2ccccc12`, the outcome in assay [1] was inactive. Besides, the Potency result in [2], in assay [3], in assay [4], in assay [5], in assay [6] and in [7] was “inactive” each time.

Values taken from PubChem BioAssay (Tox21).
